# The list is not random: actives were taken first. Their share in the collection is about 9.3%.
# ELG1 DNA repair = inhibitors of ELG1-dependent DNA repair in HEK293T cells. HEK293T ELG1-luciferase reporter, luminescence, 16 h; DNA damage induced by 5-fluorouridine. Potency, µM (doses to about 46.1 µM), actives largely listed as inhibitors. 330,000 tested, 2.3% active; note: nearly all actives have a fitted effect of over 55% in size
#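 Reporter activity after DNA damage by 5-fluorouridine is monitored. Compound-treated cells incubate 16 hr at 37 °C, then ONE-Glo is added for 30 min before luminescence reading.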
# Rab9 promoter act = activators of Rab9 promoter; Huh7 Rab9 promoter-luciferase reporter, luminescence, 24 h; Potency, µM (highest dose often 9.22 µM), most hits filed as activators; 320,000 tested, 2.8% active; note: nearly all actives have a fitted effect of over 60% in size
#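 Cells were plated at 1500 per well in reduced-serum medium with 10% FBS and left 2 h. Compound in DMSO was then added for 24 h at 37 °C. Reporter signal was read by luminescence after 10 min with luciferase detection reagent.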
# FLuc modulator = inhibits or activates purified firefly luciferase, miR-21 counter-screen. P08659. purified FLuc, Km substrates, luminescence inhibition. Potency, µM (highest dose often 57.5 µM), most hits filed as inhibitors. 360,000 tested, 6.9% active; note: nearly all actives have a fitted effect of over 55% in size
# Target sequence (P08659 whole entry, looked up): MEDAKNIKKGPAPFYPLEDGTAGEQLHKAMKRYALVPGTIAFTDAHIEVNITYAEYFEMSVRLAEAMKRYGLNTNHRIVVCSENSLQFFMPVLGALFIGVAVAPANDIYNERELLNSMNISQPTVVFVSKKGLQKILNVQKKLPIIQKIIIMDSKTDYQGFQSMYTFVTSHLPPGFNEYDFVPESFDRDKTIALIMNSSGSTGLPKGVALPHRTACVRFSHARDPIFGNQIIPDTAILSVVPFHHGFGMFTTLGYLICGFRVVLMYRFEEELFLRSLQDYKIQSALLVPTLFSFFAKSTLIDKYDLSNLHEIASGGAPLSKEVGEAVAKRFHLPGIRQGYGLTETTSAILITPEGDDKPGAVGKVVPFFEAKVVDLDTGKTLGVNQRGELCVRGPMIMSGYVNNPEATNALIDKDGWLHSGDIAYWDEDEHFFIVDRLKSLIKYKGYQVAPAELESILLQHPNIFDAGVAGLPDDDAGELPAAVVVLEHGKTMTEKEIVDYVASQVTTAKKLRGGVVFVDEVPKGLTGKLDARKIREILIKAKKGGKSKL
#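 Biochemical qHTS of compounds, final roughly 60 µM downward over six points, against 10 nM purified firefly luciferase using Km concentrations of substrates (10 uM D-luciferin, 10 uM ATP) in Tris acetate pH 7.5 buffer; luminescence output.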
# SMN2 splice enh = SMN2 splice variant enhancement | 210,000 tested, 2.8% active | HEK293 SMN2-luciferase splicing reporter, luminescence, 30-36 h | Potency, µM (highest dose often 46.1 µM), hits mostly activators | AID 1458; note: nearly all actives have a fitted effect of over 55% in size
#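 HEK293 cells carry an SMN2 […]–luciferase reporter in which exon 7 inclusion puts luciferase in frame. Cells were plated 10-12 h before compound addition, then incubated 30-36 h at 37C. ONE-Glo luminescence was read; sodium butyrate at 4.5 mM final served as control.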
# NPC1 promoter act = NPC1 promoter activation; Huh7 NPC1 promoter luciferase reporter, 24 h; Potency, µM (top dose mostly 9.22 µM), most hits filed as activators; 320,000 tested, 2.4% active; note: nearly all actives have a fitted effect of over 60% in size
#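 Readout is luciferase luminescence, reflecting NPC1 promoter activation in stably transfected Huh7 cells after 24 h compound exposure at 37 °C in reduced-serum medium with 10% FBS.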
# ELG1 genotoxic = induces genotoxicity in HEK293T cells with luciferase-tagged ELG1; HEK293T ELG1-luciferase reporter, luminescence, 16 h; Potency, µM (titrated, usually from 46 µM), hits mostly activators; 330,000 tested, 1.3% active; AID 504466; note: nearly all actives have a fitted effect of over 60% in size
#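 Luminescence read-out: rising ELG1-luciferase signal, reflecting elevated ELG1 protein under genetic stress, flags genotoxic compounds. Cells were treated for 16 hr at 37 °C before ONE-Glo detection.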
# Numbers stand for hits; i = inactive; ? = inconclusive; nt = no result given. Calls come from the whole dose curve; as a rule, active = well fitted curve in the direction sought with a large enough effect; inconclusive = small, poorly fitted or top-dose-only effect, or another doubt; inactive = no such curve, though single readings can be large; an effect the other way counts as inactive or inconclusive.
SMILES,ELG1 DNA repair,Rab9 promoter act,FLuc modulator,SMN2 splice enh,NPC1 promoter act,ELG1 genotoxic
O=C(c1cc2cc(Cl)ccc2o1)N1CCCCCC1,?,4µM,i,nt,?,i
CCCCn1nc(C(=O)NC2CCCCCC2)c2ccccc2c1=O,18.3µM,nt,nt,nt,nt,i
CCCOc1ccc(C(=O)CCC(=O)OCC(=O)N2CC(=O)Nc3ccccc32)cc1,i,i,16.9µM,i,i,i
COCCNC(=O)CSc1ccc(-c2nc3ccccc3[nH]2)cn1,i,i,?,nt,i,i
Cc1cc(C)nc(-n2ncc(C#N)c2N)n1,?,i,i,nt,i,i
CCOC(=O)c1ccc2[nH]c(C)c(CCC(C)=O)c(=O)c2c1,i,i,i,i,i,i
c1cnc2c(SCc3ccc(-c4nnco4)cc3)cccc2c1,?,?,23.9µM,i,?,i
COC(=O)C1CCN(c2ccc([N+](=O)[O-])cc2[N+](=O)[O-])CC1,i,i,i,nt,i,i
Cc1cc(C)nc(SCc2nc3ncccn3c2Br)n1,i,i,i,i,i,i
O=C(Nc1cccc(O)c1)c1ccc(NC(=O)c2cccs2)cc1,?,i,15.1µM,nt,?,?
O=C(CC1Sc2ccccc2NC1=O)OC(C(=O)NCCc1ccccc1)c1cccnc1 (stereo not given),i,i,i,i,i,i
Cc1ccc(SCC(=O)Nc2cccc(NC(=O)c3ccco3)c2)cc1,i,i,19µM,i,i,i
Cc1c(CC(=O)O)c(=O)oc2cc(OCc3ccc(F)cc3Cl)ccc12,i,i,16.9µM,nt,i,i
CCOC(=O)C1CCN(S(=O)(=O)C(F)(F)c2nc3ccccc3s2)CC1,?,i,26.9µM,i,i,i
COc1ccc(-c2cc(C(F)(F)F)n3ncc(C(=O)NCC4CCCO4)c3n2)cc1 (stereo not given),?,i,i,i,i,i
Cc1[nH]c2ccccc2c1/C=N/Nc1nc2ccccc2[nH]1,?,i,4.3µM,nt,?,?
O=C(Nc1ccccc1)Nc1cc([N+](=O)[O-])ccc1F,i,i,?,i,i,i
Cc1ccc(S(=O)(=O)N(C)c2ccccc2C(=O)N2CCOCC2)cc1,i,i,i,nt,i,i
O=C(COc1ccc(S(=O)(=O)N2CCCCC2)cc1)N1CCOCC1,i,i,i,nt,i,i
O=C(CN1CCCCC1CO)c1ccc(OC(F)F)cc1 (stereo not given),i,i,i,i,i,i
Cc1ccc(C(=O)NCCCc2ccccc2)s1,?,?,21µM,13µM,4µM,?
COc1ccc(-c2cc(C(=O)Nc3ccccc3SC)no2)cc1OC,?,i,i,i,i,i
O=C(O)Cc1sc(Nc2ccccc2)nc1-c1cccs1,?,i,12µM,nt,?,?
CC(C)(C)OC(=O)C[C@H]1C/C=C\C[C@@H](CC(=O)N[C@@H](CO)Cc2ccccc2)C(=O)NCCOC1=O,i,nt,nt,nt,nt,i
CC1Cc2ccccc2N1c1ncnc(N)c1[N+](=O)[O-] (stereo not given),1.5µM,i,i,i,i,i
SMILES,ELG1 DNA repair,Rab9 promoter act,FLuc modulator,SMN2 splice enh,NPC1 promoter act,ELG1 genotoxic
Cc1cc(C(=O)COC(=O)c2ccc(O)cc2)c(C)n1-c1ccccc1F,?,?,2.39µM,i,?,?
Cc1ccc(C(=O)N(Cc2cccnc2)Cc2cc3cc(C)ccc3n3nnnc23)cc1,21µM,i,i,i,i,i
CC(C)CCNC(=O)CN(C(=O)CCC(=O)Nc1nccs1)c1ccc2c(c1)OCCO2,?,i,?,nt,i,21µM
COc1ccc(/C=N/Nc2nnc(-c3ncc[nH]3)c3ccccc23)cc1,?,?,0.34µM,i,2.8µM,i
COc1ccccc1C(=O)Nc1cc(-c2ccc(C)cc2)no1,?,?,6µM,?,?,?
CCCn1nnc(NC(=O)c2ccc(F)cc2)n1,?,?,?,?,i,i
Clc1ccccc1CSc1nnc(Cn2cnc3ccccc32)n1-c1ccccc1,i,i,i,i,i,i
CN(c1ccccc1)S(=O)(=O)c1ccc(C(=O)NCC2CCCO2)cc1 (stereo not given),i,i,i,i,i,i
CCN(CC)S(=O)(=O)c1cc(NC(=O)CSc2nnc(-c3cccs3)o2)ccc1C,i,i,i,i,i,i
CCCCN=C1NN=C(c2cccc([N+](=O)[O-])c2)CS1,?,i,?,i,i,?
CCCCc1nnc(NC(=O)CCSc2ccccc2)s1,i,i,i,i,i,i
FC(F)Oc1ccc(N=C2SCC3CCCCN23)cc1 (stereo not given),?,3.5µM,12µM,nt,2µM,?
Fc1ccccc1/C=N/Nc1ncnc2nc[nH]c12,?,i,?,13µM,i,21µM
CC12CCC(C(=O)NCCc3ccccc3)(OC1=O)C2(C)C (stereo not given),i,i,i,i,i,i
CCOC(=O)c1c(C(=O)OCC)c(C)n(CCc2ccc(OC)c(OC)c2)c1C,15µM,i,i,i,i,i
CC1=CCC(C(=O)O)C(C(=O)Nc2ccc(-c3nc4ccc(C)cc4s3)cc2)C1 (stereo not given),?,i,3.4µM,nt,?,5.2µM
CCCCOc1ccc(C(=O)Nc2ccc(S(=O)(=O)Nc3onc(C)c3C)cc2)cc1,i,i,17µM,nt,i,i
COc1ccc(-c2oc(=O)c3cc(OC)c(OC)cc3c2C#C[C@]2(O)CC[C@H]3[C@@H]4CCc5cc(OC)ccc5[C@H]4CC[C@@]32C)cc1,i,nt,nt,nt,nt,i
CN(C)c1ccc(/C=N/NC(=O)c2ccnn2C)cc1,?,0.5µM,5.4µM,nt,2.5µM,?
COCCOc1cc(Nc2nnc(C(F)(F)F)s2)c(Cl)cc1Cl,6.51µM,i,?,i,i,i
CCOC(=O)Nc1oc2ccccc2c(=O)c1CN1CCOCC1,10µM,i,i,i,i,i
CCOC(=O)c1sc2ncn(C(CC)C(=O)OC)c(=O)c2c1C (stereo not given),i,i,i,i,i,i
O=C(NCc1cccnc1)c1ccc(-c2ccc(Cl)cc2)o1,i,i,?,nt,i,i
O=C(Nc1ccc(Cl)c([N+](=O)[O-])c1)c1ccc(NCCCN2CCOCC2)c([N+](=O)[O-])c1,i,i,i,i,i,i
COc1ccc(-c2csc(NC3CCCCC3)n2)c(OC)c1,?,i,24µM,nt,i,?
Cc1ccc(NC(=O)c2ccc3c(c2)nnn3C)cc1,?,?,i,i,i,?
COc1ccc(-c2csc(NC(=O)CN3C(=O)CCC3=O)n2)c(OC)c1,i,i,?,i,i,i
O=C(N/N=C/c1ccccc1OCc1ccccc1Cl)c1cccnc1,i,i,24µM,i,i,i
O=C(O)COc1ccc(/C=C/c2nc3ccc([N+](=O)[O-])cc3s2)cc1,i,i,4.8µM,nt,i,i
COc1ccc(-n2nc(C(=O)NCC(=O)N3CCN(C)CC3)c3ccccc3c2=O)cc1,i,i,15.1µM,nt,i,i
